Compound activity (PubChem)
IDE exosite inh – exo-site inhibitors of human insulin-degrading enzyme | P14735 | z-score at 20 µM | purified IDE, FL-6b probe fluorescence polarization; active compounds read low | 6.3% of 17,000 active;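 active = z-score of -3 or lower, meaning strong loss of probe binding signal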;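 also: His-tagged human IDE residues 42-1019 made in E. coli with 30 nM FL-6b probe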
Numbers without * were called inactive; ! = not confirmed by another sample. Only a selection was taken, and hits are over-represented in it overall.

What do the screens show for `OC[C@@H]1[C@H](c2ccc(C3=CCCC3)cc2)[C@H]2CN(Cc3cncnc3)CCCCN12`?
IDE exosite inh: 0.59

Results for Cc1cccc(-c2ccc([C@H]3[C@H]4CN(S(=O)(=O)c5ccccc5C)CCCCN4[C@H]3CO)cc2)c1 ?
IDE exosite inh: 4.51

Results for Cn1cnc(S(=O)(=O)N2CCCCN3[C@H](C2)[C@@H](c2ccc(-c4ccccc4)cc2)[C@@H]3CO)c1 ?
IDE exosite inh: -1.52

How did O=C(c1ccccn1)N1CC(=O)N2[C@H](C1)[C@H](c1ccc(C#Cc3ccccc3)cc1)[C@@H]2CO do in these assays?
IDE exosite inh: -6.36*

Results for COc1cccc(NC(=O)Nc2ccc3c(c2)C(=O)N(C)C[C@@H](OC)[C@@H](C)CN[C@H](C)CO3)c1 ?
IDE exosite inh: -0.955

How did CCN(C[C@H]1[C@H](c2ccccc2)[C@@H](CO)N1S(C)(=O)=O)C(=O)C1CCC1 do in these assays?
IDE exosite inh: 3.04

How did CC(C)NC(=O)N1CCCCN2[C@H](CO)[C@H](c3ccc(Br)cc3)[C@@H]2C1 do in these assays?
IDE exosite inh: 2.41

What do the screens show for `COc1cccc(-c2ccc([C@@H]3[C@@H](C#N)N(C(=O)Cc4ccccc4)[C@H]3CO)cc2)c1`?
IDE exosite inh: 2.96

How did COCC(=O)N1CCC2(CC1)CN[C@H](CO)c1c2c2ccc(OC)cc2n1C do in these assays?
IDE exosite inh: 0.383

What do the screens show for `Cc1ccc(-c2ccc([C@@H]3[C@@H](CO)N4CCCCN(C(=O)c5ccncc5)C[C@H]34)cc2)cc1`?
IDE exosite inh: 2.83

How did COc1ccccc1-c1ccc([C@H]2[C@H](CO)N3CCCCN(S(=O)(=O)c4cn(C)cn4)C[C@@H]23)cc1 do in these assays?
IDE exosite inh: 0.665

What do the screens show for `COc1ccc(C#Cc2ccc([C@@H]3[C@@H](CO)N4CCCCN(C(=O)c5ccncc5)C[C@H]34)cc2)cc1`?
IDE exosite inh: 1.71

What do the screens show for `O=C(Nc1ccccc1F)N1CC(=O)N2[C@H](CO)[C@@H](c3ccc(-c4ccccc4)cc3)[C@@H]2C1`?
IDE exosite inh: -6.04*

How did Cn1cnc(S(=O)(=O)N2CCCCN3[C@@H](CO)[C@H](c4ccc(-c5cccc(F)c5)cc4)[C@@H]3C2)c1 do in these assays?
IDE exosite inh: 2.07

Results for O=C(c1ccc2c(c1)OCO2)N1C[C@@H]2N[C@H](C1)C2c1ccc(-c2ccccc2F)cc1 (some centres not stated) ?
IDE exosite inh: -2.76

What do the screens show for `COc1ccccc1-c1ccc([C@H]2[C@H]3CN(C(=O)c4cccnc4)CCCCN3[C@H]2CO)cc1`?
IDE exosite inh: 0.567

How did CC(C)CC#Cc1ccc([C@H]2[C@H](CO)N3C(=O)CN(C(=O)c4ccc5c(c4)OCO5)C[C@@H]23)cc1 do in these assays?
IDE exosite inh: 1.12

How did CS(=O)(=O)N1Cc2cc(C(=O)O)nc(-c3cccc(-c4ccccc4F)c3)c2[C@@H]1CCO do in these assays?
IDE exosite inh: 1.89

How did O=C(c1ccc(F)cc1)N1C[C@@H]2N[C@H](C1)C2c1ccc(-c2ccccc2F)cc1 (some centres not stated) do in these assays?
IDE exosite inh: -4.11*!

What do the screens show for `COc1cc(CN2CC3(CCN(C(=O)Nc4c(C)noc4C)CC3)c3c(n(C)c4cc(OC)ccc34)[C@@H]2CO)cc(OC)c1`?
IDE exosite inh: -3.38*

Results for Cc1ccccc1-c1ccc([C@@H]2[C@H]3CN(C(=O)Nc4ccccc4)CCCCN3[C@H]2CO)cc1 ?
IDE exosite inh: 0.795

What do the screens show for `O=C(c1cnccn1)N1CC(=O)N2[C@@H](CO)[C@H](c3ccc(-c4ccccc4)cc3)[C@@H]2C1`?
IDE exosite inh: -3.76*

How did CCCNC(=O)N1[C@H](C#N)[C@@H](c2ccc(-c3cccc(OC)c3)cc2)[C@H]1CO do in these assays?
IDE exosite inh: -1.3

How did Cc1cccc(-c2ccc([C@H]3[C@@H](CO)N4C(=O)CN(C(=O)c5cnccn5)C[C@H]34)cc2)c1 do in these assays?
IDE exosite inh: -12.5*

Results for COCC(=O)N1CCCCN2[C@@H](CO)[C@H](c3ccc(C#Cc4ccc(OC)cc4)cc3)[C@@H]2C1 ?
IDE exosite inh: -3.12*

Results for COc1ccc(NC(=O)N2CCCCN3[C@@H](CO)[C@@H](c4ccc(-c5ccccc5F)cc4)[C@@H]3C2)cc1 ?
IDE exosite inh: -1.19

Results for CN(C)C(=O)c1ccc(-c2ccc([C@@H]3[C@H](CO)N4CCCCN(Cc5cncnc5)C[C@@H]34)cc2)cc1 ?
IDE exosite inh: 1.2

What do the screens show for `O=C(O)C[C@H]1C=C[C@@H](NC(=O)Nc2cc(F)ccc2F)[C@H](CO)O1`?
IDE exosite inh: 0.463

What do the screens show for `C[C@@H]1CCCCO[C@@H](CN(C)C(=O)c2ccncc2)[C@H](C)CN([C@@H](C)CO)C(=O)c2cc(NS(=O)(=O)c3cccs3)ccc2O1`?
IDE exosite inh: 0.332

What do the screens show for `C/C=C/c1ccc([C@H]2[C@H](CO)N[C@H]2CN(C(=O)C2CCC2)C(C)C)cc1`?
IDE exosite inh: 5.95

Results for CCCC#Cc1ccc([C@@H]2[C@H](CO)N3CCCCN(S(=O)(=O)CC)C[C@@H]23)cc1 ?
IDE exosite inh: -3.04*

What do the screens show for `O=C(c1cnccn1)N1CC(=O)N2[C@@H](CO)[C@H](c3ccc(C#CCc4ccccc4)cc3)[C@@H]2C1`?
IDE exosite inh: 0.701

What do the screens show for `COCC(=O)Nc1ccc2c(c1)C(=O)N(C)[C@@H]1CC[C@@H](CC(=O)NCCCN(C)C)O[C@H]1CO2`?
IDE exosite inh: 0.712

What do the screens show for `O=C(c1cccnc1)N1C[C@@H]2N[C@H](C1)C2c1ccc(-c2ccccc2)cc1` (some centres not stated)?
IDE exosite inh: -2.79

How did O=C(c1cccc(F)c1)N1CC(=O)N2[C@H](CO)[C@H](c3ccc(-c4ccccc4)cc3)[C@@H]2C1 do in these assays?
IDE exosite inh: 3.43

Results for COc1ccccc1-c1ccc([C@@H]2[C@H](CO)N3CCCCN(C(=O)c4ccncc4)C[C@@H]23)cc1 ?
IDE exosite inh: -13.1*

How did CC(C)CN(C[C@H]1N[C@@H](CO)[C@@H]1c1ccc(-c2cncnc2)cc1)C(=O)C1CC1 do in these assays?
IDE exosite inh: 0.773

Results for CC(C)CC#Cc1ccc([C@H]2[C@@H](CO)N3C(=O)CN(C(=O)NC4CCCCC4)C[C@@H]23)cc1 ?
IDE exosite inh: -0.596

Results for O=C(C1CC1)N1CC(=O)N2[C@H](CO)[C@@H](c3ccc(C#CCc4ccccc4)cc3)[C@@H]2C1 ?
IDE exosite inh: 0.353

Results for O=C(CN1CCOCC1)N1CCCCN2[C@H](CO)[C@H](c3ccc(/C=C/c4ccccc4)cc3)[C@H]2C1 ?
IDE exosite inh: -2.94

What do the screens show for `CC(C)NC(=O)N1CCCCN2[C@H](CO)[C@H](c3ccc(C#Cc4ccccc4F)cc3)[C@@H]2C1`?
IDE exosite inh: -6.42*

What do the screens show for `N#Cc1cccc(-c2ccc(C3[C@H]4CNC[C@@H]3N4Cc3ccc(F)cc3)cc2)c1` (some centres not stated)?
IDE exosite inh: 3.02

How did O=C(Nc1cccc(F)c1)N1CC(=O)N2[C@H](CO)[C@H](c3ccc(C#Cc4cccnc4)cc3)[C@@H]2C1 do in these assays?
IDE exosite inh: 0.38

Results for CCC(=O)N1CC2(C1)[C@@H](c1ccc(-c3ccc(F)cc3)cc1)[C@H](CO)N2C(C)=O ?
IDE exosite inh: 1.23

What do the screens show for `O=S(=O)(c1ccc(F)cc1)N1CCCCN2[C@H](CO)[C@H](c3ccc(-c4ccccc4)cc3)[C@H]2C1`?
IDE exosite inh: 1.43

What do the screens show for `CN1C(=O)c2cc(NC(=O)c3cccc(C(F)(F)F)c3)ccc2OC[C@H]2O[C@H](CC(=O)NCCN3CCCC3)CC[C@@H]21`?
IDE exosite inh: -0.147
